Compounds with a hit are over-represented: about 21% of the library has one in this group of screens.
CHX counter – affects cycloheximide protein synthesis inhibition readout, counter-screen; cell reporter, cycloheximide protein synthesis inhibition counterscreen; max response, %; actives 12% (n = 300,000); AID 2314; in the data active = max response mostly above about 13%, no sharp cut-off; inactive = mostly below about 14%; note: read at 38.3 µM for the half of the compounds with a filed dose; 0% is about no effect
Pf growth 48h – P. falciparum growth inhibition at 48 hours (one generation); P. falciparum luciferase growth in erythrocytes, 48 h; Potency, µM (top dose mostly 28.7 µM), for the others: at the top dose activity change, negative = inhibition, hits mostly inhibitors; actives 5.9% (n = 310,000); note: potency is the fitted concentration of half-maximal effect; % is set by controls: 0 for no effect and ±100 for the full control effect
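Luciferase-expressing parasites in RBCs, 2% Hct / 0.1% parasitemia final; RPMI 1640 + 0.5% Albumax; 37 C, 5% CO2, one generation; luminescence read-out, lower signal = inhibition.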
Pf growth 96h – inhibits malaria parasite growth, 96 h; actives 6.9% (n = 320,000); AID 504834; Potency, µM (top dose mostly 28.7 µM), without a hit: top-dose activity change, negative = inhibition, usual class: inhibitors; P. falciparum luciferase reporter growth, 96 h; note: potency is the fitted concentration of half-maximal effect; % is set by controls: 0 for no effect and ±100 for the full control effect
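Compounds incubated with erythrocytes infected by luciferase-expressing P. falciparum (2% hematocrit, 0.05% parasitemia final) for 96 hours, 37 C in 5% CO2. Growth inhibition scored as decreased luciferase luminescence.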
Shiga toxin inh – blocks Shiga toxin action in Vero cells; AID 2315; Vero cells, Shiga toxin protein synthesis inhibition reporter; inhibition, % at 38.7 µM; actives 9.2% (n = 290,000); in the data active = inhibition mostly above about 28%, no sharp cut-off; inactive = mostly below about 43%; note: 0% is about no effect
* = called active by the depositor. Unless noted, calls come from the whole dose curve; as a rule, active = well fitted inhibition curve with a large enough effect; inconclusive = small, poorly fitted or top-dose-only effect, or another doubt; inactive = no such curve, though single readings can be large or run the other way.

Screening C/[N+]([O-])=C1\Cc2ccccc2C1=O returned CHX counter -1.1, Pf growth 48h -10.4%, Pf growth 96h 16.2% and Shiga toxin inh -3.2.
`Cc1ccc(S(=O)(=O)CNC(=S)c2cccc(Cl)c2)cc1` gave CHX counter -4.5, Pf growth 48h 3.5%, Pf growth 96h -18.7% and Shiga toxin inh -10.6.
COc1ccc2[nH]c(=O)c(CN(Cc3ccco3)Cc3nnnn3Cc3ccccc3)cc2c1 was read as CHX counter 4.4, Pf growth 48h inconclusive and Shiga toxin inh 3.6.
For COc1cc2cc(C(=O)N(C)C3CCS(=O)(=O)C3)[nH]c2cc1OC (stereo not given) the results were CHX counter -5.4, Pf growth 48h 11.7%, Pf growth 96h -19.2% and Shiga toxin inh 9.9.
Screening CCOc1ccc(-n2nc3cc(C)c(N)cc3n2)cc1 returned CHX counter 32.2*, Pf growth 48h 301.2%, Pf growth 96h inconclusive and Shiga toxin inh 47.6*.
Screening O=C(COC(=O)c1cc(=O)[nH]c(=O)[nH]1)Nc1cccc(S(=O)(=O)N2CCCCC2)c1 returned CHX counter -2.1, Pf growth 48h 7.0%, Pf growth 96h inconclusive and Shiga toxin inh -2.5.
For CCCCOc1ccc(Nc2cc(Cl)ccc2C(=O)O)cn1 the results were CHX counter 3.3, Pf growth 48h -11.2%, Pf growth 96h 0.8% and Shiga toxin inh -8.3.
Screening Cc1cccc(C(=O)Nc2ccc(C(=O)/C=C/c3ccncc3)cc2)c1 returned CHX counter -7.9, Pf growth 48h inconclusive, Pf growth 96h 209.2% and Shiga toxin inh -24.2.
`c1coc(-c2nnc3sc(Cc4cccs4)nn23)c1` gave CHX counter 11.9, Pf growth 48h -6.5%, Pf growth 96h -8.0% and Shiga toxin inh 30.4.
Cc1ccc(CCNC(=O)C23C[C@H]4C[C@@H](C2)CC(n2nnc(C)n2)(C4)C3)cc1 was read as CHX counter 41.3*, Pf growth 48h -24.7%, Pf growth 96h 31.9% and Shiga toxin inh 58.9.
`Cc1ccc(S(=O)(=O)c2nc(S(=O)(=O)c3ccc(C)cc3)c(NCc3ccco3)s2)cc1` gave CHX counter 0.6, Pf growth 48h inconclusive, Pf growth 96h 13.1µM* and Shiga toxin inh 26.7.
For CCCN(C(=O)CSc1nc2c(cnn2-c2ccccc2)c(=O)[nH]1)C1CCS(=O)(=O)C1 (stereo not given) the results were CHX counter -5.5, Pf growth 48h 9.28µM*, Pf growth 96h inconclusive and Shiga toxin inh 2.0.
`CCC(C)NC(=O)CC(c1ccccc1)c1cc(C)ccc1O` (stereo not given) gave CHX counter 4.8, Pf growth 48h inconclusive, Pf growth 96h 23.9% and Shiga toxin inh 8.3.
For CNC(=S)N/N=C(\C)c1ccc(C(C)(C)C)cc1 the results were CHX counter 23.8*, Pf growth 48h -8.8%, Pf growth 96h inconclusive and Shiga toxin inh 29.9*.
For COc1cccc(CNC(=O)CNS(=O)(=O)c2ccc(Br)s2)c1 the results were CHX counter -1.1, Pf growth 48h -14.2%, Pf growth 96h inconclusive and Shiga toxin inh 10.5.
For CCOc1ccccc1CN1CCCC(C(=O)c2ccc(OC)c(OC)c2)C1 (stereo not given) the results were CHX counter -0.6, Pf growth 48h inconclusive, Pf growth 96h inconclusive and Shiga toxin inh 1.0.
For CN1CCN(C(=S)c2cn(Cc3ccccc3F)c3ccccc23)CC1 the results were CHX counter 4.7, Pf growth 48h inconclusive, Pf growth 96h inconclusive and Shiga toxin inh -7.0.
COc1ccccc1C(=O)CN1C(=O)NC2(CCc3ccccc32)C1=O (stereo not given) was read as Pf growth 48h -21.9% and Pf growth 96h -3.2%.
Cc1ccc(NC(=O)N2CCCCCC2)c(C)c1 was read as CHX counter 49.8*, Pf growth 48h 67.3%, Pf growth 96h 19.3% and Shiga toxin inh 62.2*.
`Cc1ccnc(NCc2cc(C)ccc2O)c1` gave CHX counter 18.8*, Pf growth 48h inconclusive and Pf growth 96h -19.9%.
For COc1ccc(CNC(=O)c2ccc(CS(=O)(=O)Cc3ccccc3F)o2)cc1 the results were CHX counter -0.7, Pf growth 48h 17.4%, Pf growth 96h inconclusive and Shiga toxin inh 10.7.
`Cc1ccc(C(=O)NCc2nc3ccccc3[nH]2)o1` gave CHX counter 34.0*, Pf growth 48h -1.3%, Pf growth 96h 4.8% and Shiga toxin inh 97.2*.
